Tb PYK inh: blocks Trypanosoma brucei pyruvate kinase; AID 624173; Potency, µM (top dose mostly 76.8 µM), without a hit: at the top dose activity, negative = inhibition, actives largely listed as inhibitors; 410,000 tested, 0.12% active; Q57TT1; TbPYK enzyme, Kinase-Glo Plus ATP luminescence, 45 min; also: potency is read from the fitted curve at half-maximal effect; nearly all actives have a fitted effect of over 50% in size
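ADP (130 uM final) triggers the TbPYK reaction after compound addition; incubation is 45 min at room temperature. Kinase-Glo Plus is then added and luminescence imaged. Normalized data are fitted to concentration-effect curves.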
RE007 growth inh: less growth of the S. pombe RE007 Vpr strain | S. pombe RE007 Vpr strain, BacTiter-Glo ATP luminescence, 24 h | Potency, µM (titrated, usually from 92.2 µM), for the others: at the highest dose activity change, negative = less growth, most hits filed as inhibitors | AID 651644 | 360,000 tested, 0.21% active; active = well fitted falling curve with a large enough effect; inconclusive = small, poorly fitted or top-dose-only effect; inactive = no such curve, though single readings can be large or run the other way; also: potency is read from the fitted curve at half-maximal effect; nearly all actives have a fitted effect of over 50% in size
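Fission yeast RE007 carrying one integrated HIV-1 vpr copy, seeded at OD 0.01 in PMG+AL medium with 23 nL pinned compound. Grown 24 h at 30 degrees; viability read by BacTiter-Glo luminescence after 5 min.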
FMDV inh: foot and mouth disease virus antiviral activity; FMDV antiviral cell-based qHTS; Potency, µM (top dose mostly 57.9 µM), for the others: at the top dose activity change, negative = inhibition, most hits filed as inhibitors; 410,000 tested, 1.2% active; AID 1159524; calls by dose curve; tested in HEK293T cells; also: read-out not given here; potency is read from the fitted curve at half-maximal effect; nearly all actives have a fitted effect of over 45% in size
HCMV inh: blocks human cytomegalovirus replication; HFF cells, HCMV-luciferase reporter, 72 h; stronger effect = lower value; activity change, negative = inhibition, % at 57.5 µM; 410,000 tested, 4.5% active; in the data active = activity change below about -60%; inconclusive = no clear call, values can overlap the other calls; inactive = above about -39%
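Compounds were evaluated in HFFs infected with an HCMV luciferase reporter virus (MOI 1 PFU/cell). Luciferase in lysates collected 72 h post infection served as the replication measure.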
Sm TGR inh: S. mansoni TGR enzyme inhibition; AID 485364; purified TGR, DTNB reduction, TNB absorbance 405 nm; Q962Y6; 360,000 tested, 3% active; Potency, µM (top dose mostly 114 µM), without a hit: at the highest dose activity change, negative = inhibition, usual class: inhibitors; also: potency is read from the fitted curve at half-maximal effect; nearly all actives have a fitted effect of over 60% in size
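TGR 20 nM + NADPH 100 uM (dispensed conc.), cpd preinc 15 min RT; start with NADPH (500 uM addition) then DTNB (15 mM addition). Kinetic TNB absorbance, 405 nm filter. Four-parameter Hill fit across titration.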
FBPA Giardia inh: Giardia lamblia aldolase inhibition; Potency, µM (highest dose often 59.6 µM), without a hit: top-dose activity, negative = inhibition, actives largely listed as inhibitors; purified Giardia FBPA; 290,000 tested, 0.71% active; A8B2U2; also: potency is read from the fitted curve at half-maximal effect; nearly all actives have a fitted effect of over 55% in size
Target sequence (A8B2U2 whole entry, looked up): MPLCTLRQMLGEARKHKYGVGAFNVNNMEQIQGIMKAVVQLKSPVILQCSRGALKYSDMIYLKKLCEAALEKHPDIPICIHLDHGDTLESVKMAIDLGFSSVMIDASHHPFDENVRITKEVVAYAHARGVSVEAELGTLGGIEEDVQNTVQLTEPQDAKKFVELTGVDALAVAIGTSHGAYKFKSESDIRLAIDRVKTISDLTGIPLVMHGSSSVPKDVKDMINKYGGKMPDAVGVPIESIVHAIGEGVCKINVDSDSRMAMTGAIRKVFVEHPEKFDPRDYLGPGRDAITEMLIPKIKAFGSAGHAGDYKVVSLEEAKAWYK
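Giardia FBPA (40 nM reagent) was preincubated 10 min at RT with compound (up to 57.5 uM final), then substrate plus GAPDH/TPI/NAD/arsenate coupling system with diaphorase/resazurin was added; resorufin fluorescence (525/598 nm) was read after 20 min.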
* marks the source's active call; other numbers are inactive results; u = inconclusive; x = no result shown; [ ] = dose if it differs, or a comment. An excerpt weighted towards active compounds, which were near 7.7% of everything screened. Unless noted, calls follow the shape of the dose curve; as a rule, active = well fitted curve in the direction sought with a large enough effect; inconclusive = small, poorly fitted or top-dose-only effect, or another doubt; inactive = no such curve, though single readings can be large; an effect the other way counts as inactive or inconclusive. % is scaled to controls: 0 for no effect and ±100 for the full control effect.

SMILES	Tb PYK inh	RE007 growth inh	FMDV inh	HCMV inh	Sm TGR inh	FBPA Giardia inh
O=c1c2sc3nc(N4CCOCC4)c4c(c3c2ncn1-c1ccccc1)CCCC4	2.7%	26.5%	u	-63.7*	5.3%	0.1%
CSc1ccc(/C=C/c2ccc3cccc(O)c3n2)cc1	-14.7%	-24.4%	-59.2%	-66.1*	6.7%	-16.9%
CC(=O)Nc1ccc(S(=O)(=O)N(Cc2ccccc2)Cc2ccccc2)cc1	-3.3%	x	11.3%	-60.8*	10.9%	x
COc1cc(C(C)=O)ccc1COc1ccc(C(=O)OCC(=O)NC(C)(C)C)cc1OC	-5.1%	-9.5%	20µM*	-36.4	0.9%	-1.0%
CC12CCC(=O)N1C(C(=O)NNC(=O)c1ccccc1Cl)CS2 (stereo unspecified)	-12.3%	1.4%	-9.5%	-90.4*	-10.0%	x
C/C(=N\NC(=O)Cc1csc(N2CCOCC2)n1)c1ccccc1	x	1.0%[3.69 µM]	-26.7%	16.7	-2.8%	6.9%
Cc1ccc2ccccc2[n+]1CCCS(=O)(=O)[O-]	-7.5%	-12.3%	21.8%	12.3	10.3%	-3.1%
COc1ccc(-c2noc(N3CCC(C(=O)N4CCN(c5ccccc5OC)CC4)CC3)n2)cc1	-5.9%	x	0.0%	-76.6*	0.2%	x
Cc1cccc(OC(=O)c2cc(-c3ccc4c(c3)OCCO4)on2)c1C	-4.3%	x	-12.6%	12.6	3.7%	x
COc1ccc(-c2nsc3c(N4CCCCC4)ncnc23)cc1	-0.1%	-23.7%	u	-82.8*	0.0%	-0.6%
COC/C=C/C1=CC2=CC(=O)C(C)(OC(=O)CCc3ccccc3)C(=O)C2=CO1 (stereo unspecified)	x	x	x	x	x	-6.7%
O=c1[nH]c2ccccc2c2oc(CCl)nc12	-3.0%	0.2%	u	0.0	6.31µM*	u
CCNc1ncc2nc(-c3ccc(OC)cc3)c(=O)n(Cc3cccc(OC)c3)c2n1	-3.8%	x	-2.5%	x	x	-4.2%
COc1cccc(C(=O)Oc2cc3c4c(c2)C(C)=CC(C)(C)N4C(=O)C3=O)c1	-3.5%	6.9%	x	-77.1*	3.1%	-16.1%
CC[N+]1(CC)CCC(=C(c2ccccc2)c2ccccc2)C1C (stereo unspecified)	3.9%	x	x	x	x	x
C#CC[N+](C)(C)CC#Cc1ccc(C)cc1	3.9%	-12.4%	-19.8%	-89.5*	2.5%	-0.3%
N#Cc1cccc(NC(=O)C2CCN(c3nc(-c4ccc(Cl)cc4)no3)CC2)c1	-7.2%	x	25.1µM*	u	19.5%	x
Cc1nc2ccccc2nc1CN1CCN(Cc2ccc(F)c(F)c2)C(CCO)C1 (stereo unspecified)	0.7%	6.7%	0.0%	14.1	14.1µM*	-4.6%
COc1cc(C(=O)N2CCN(c3ccccn3)CC2)cc(OC)c1OC	-8.5%	-2.2%	3.2%	-19.5	17.5%	5.5%
COc1ccc(N2CC(C)(C)C[C@@H]2/C=C/C(=O)OC(C)(C)C)cc1	x	x	x	-12.8	x	x
Cn1c(N)c(C(=O)COC(=O)/C=C/c2ccc(Cl)cc2Cl)c(=O)n(C)c1=O	-3.9%	-9.1%	39.8µM*	-4.4	x	x
C=CCn1c(SCc2nc3ccccc3c(=O)[nH]2)nc2ccccc2c1=O	-9.4%	0.9%	0.0%	-60.5*	-6.8%	-6.0%
CC(=O)NC(c1ccc(C(C)C)cc1)c1c(O)ccc2ccccc12 (stereo unspecified)	10.4%	0.2%	-0.4%	14.9	x	x
COc1cc(S(=O)(=O)NCc2ccncc2)c(OC)cc1Cl	-11.0%	5.0%	41.6%	-79.1*	5.9%	1.7%
COc1ccc(O)c(-c2c(-c3ccc(Cl)cc3)n[nH]c2C)c1	-22.0%	0.0%	u	1.2	50.1µM*	u
SMILES	Tb PYK inh	RE007 growth inh	FMDV inh	HCMV inh	Sm TGR inh	FBPA Giardia inh
CC(C)N1C(=O)C(Cc2nc3ccccc3c(=O)n2-c2ccccc2)c2ccccc21 (stereo unspecified)	-2.0%	8.0%	-10.9%	-71.6*	2.2%	-1.6%
O=c1c2cc(NC(=S)N3CCC(N4CCCCC4)CC3)ccc2nc2n1CCCCC2	-4.6%	18.5%	-15.7%	16.1	2.6%	4.5%
Cc1nc(CC(=O)NCC2Cc3cc(F)cc(-c4ccc(F)c(C)c4)c3O2)cs1 (stereo unspecified)	x	x	-5.4%	x	x	x
CC(=O)c1c2c(cc3ccc(Cl)cc13)CCC2	x	x	x	-14.1	x	x
O=S(=O)(Nc1ncccn1)c1ccc(NC(=S)Nc2ccc(Cl)cc2)cc1	-7.2%	0.4%	7.1%	-63.8*	u	-13.4%
C/C(=N\NC(=O)c1cc(O)ccc1O)c1cccc(NC(=O)c2ccc(Cl)cc2)c1	-20.4%	3.1%	-27.7%	19.1	39.8µM*	x
C[C@]12CC[C@@H]3c4ccc(O)cc4CC[C@H]3[C@@H]1CC[C@H]2O	x	x	x	x	x	4.7%
COc1cccc(CNc2nc3cc(-c4ccsc4)sc3c(=O)n2C)c1OC	-6.5%	3.7%[18.4 µM]	31.6µM*	-68.3*	x	x
CCCc1cc(=O)[nH]c(Nc2cc(C)cc(C)c2)n1	0.3%	x	-14.1%	30.6	0.9%	x
Cc1cnc(NC(=O)c2nn(C)cc2[N+](=O)[O-])s1	4.1%	-19.7%	-12.6%	-99.0*	x	-1.4%
COc1ccc(C)cc1S(=O)(=O)N1CCN(C(=O)c2ncoc2-c2ccc(C)cc2)CC1	1.4%	0.6%	-19.9%	-69.7*	-7.0%	4.5%
Cc1cccc(OCC(=O)NCc2ccccc2)c1	-5.3%	18.0%	15.4%	16.5	-2.8%	-6.7%
CCOC(=O)/C(=C/C=C1\Sc2ccccc2N1CC)C(C)=O	-3.9%	-7.6%	-14.2%	x	-24.1%	-13.2%
COc1ccc(-c2coc3ccc(OC4OC(COC(C)=O)C(OC(C)=O)C(OC(C)=O)C4OC(C)=O)cc3c2=O)cc1 (stereo unspecified)	x	x	x	x	x	3.2%
CCn1c(=N)c(C(=O)NC2CCCCC2)cc2c(=O)n3cc(C)ccc3nc21	-1.0%	x	10.6%	8.4	-3.8%	x
COc1ccc(CCNC(=O)c2c(C)oc3nc(C)nc(N4CCOCC4)c23)cc1OC	7.9%	x	7.0%	12.1	5.6%	x
COc1ccccc1NC(=O)N1CC(=O)Nc2sc3c(c2C1c1ccccc1)CCCC3 (stereo unspecified)	-4.3%	x	-7.9%	6.1	-7.2%	x

Bioassay records (PubChem BioAssay)
